The record followed here is the supplement of paper PMC10849652.

Experiment in all cases: log2 fold change, soluble protein after heating vs DMSO (PISA); higher = thermal stabilisation; K562 cells, 10 uM, 30 min; active = over 0.2 and 3.5 SD of the protein, either way, in both replicates (recomputed)
Compound in assay [1]: COC1=CC=C(C=C1)CN2C=CC3=C2C=C(C=C3)C(=O)NO
The method, boiled down: (§1)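 Soluble protein was defined as the supernatant after 21,000xg for 90 min. It came from K562 cells at 2×10^6 cells/mL given 10 μM compound for 30 min, heated in aliquots for 3 min across 48°C-58°C, pooled, and extracted in PBS with 0.5% NP-40 at 4°C, and was quantified by TMTpro 16plex LC-MS/MS with equalised channel sums. Thermal stability against control samples, from duplicates, is reported as log2 fold change.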

Compound in a further assay: CON(C)C(=O)N1N=C(c2cc(F)ccc2F)S[C@@]1(CCCN)c1ccccc1 [filanesib]
The method in brief:
as §1

Compound in the next assay: CO[C@H]1C[C@@H]2CC[C@@H](C)[C@@](O)(O2)C(=O)C(=O)N2CCCC[C@H]2C(=O)O[C@H]([C@H](C)C[C@@H]2CC[C@H](n3cnnn3)[C@H](OC)C2)CC(=O)[C@H](C)/C=C(\C)[C@@H](O)[C@@H](OC)C(=O)[C@H](C)C[C@H](C)/C=C/C=C/C=C/1C [zotarolimus]
The method in brief: as §1

Compound in a further assay: COc1cc(C(=O)O)ccc1NC(=O)[C@@H]1N[C@@H](CC(C)(C)C)[C@](C#N)(c2ccc(Cl)cc2F)[C@H]1c1cccc(Cl)c1F [idasanutlin]
The method, boiled down:
as §1

Compound in a further assay: COc1cc(Nc2ncc3c(n2)-c2ccc(Cl)cc2C(c2c(F)cccc2OC)=NC3)ccc1C(=O)O [alisertib]
The method, boiled down: as §1

Compound in assay [2]: COc1cc2nc(-c3cc(F)ccc3O)nc(N[C@@H]3CNC[C@H]3C(C)(C)O)c2cc1OC
The method, boiled down:
as §1

Compound in a further assay: COc1cc2ncnc(Nc3ccc(F)c(Cl)c3)c2cc1OCCCN1CCOCC1 [gefitinib]
The method, boiled down:
as §1

Compound in assay [3]: COc1cccc2cc(-c3nc([C@H]4CC[C@H](C(=O)O)CC4)n4ncnc(N)c34)[nH]c12
The method, boiled down: as §1

Compound in a further assay: CS(=O)(=O)CCNCc1ccc(-c2ccc3ncnc(Nc4ccc(OCc5cccc(F)c5)c(Cl)c4)c3c2)o1 [lapatinib]
The method, boiled down: as §1

Compound in a further assay: CS(=O)(=O)N1CCN(Cc2cc3nc(-c4cccc5[nH]ncc45)nc(N4CCOCC4)c3s2)CC1 [pictilisib]
The method, boiled down:
as §1

Targets with a hit are over-represented here; the source holds about 7,900 in all. About 0.6% of all pairs of compound and target were hits. Values without a mark were called inactive.

UniProt Q9Y6R4, sequence (Q9Y6R4 whole entry, looked up): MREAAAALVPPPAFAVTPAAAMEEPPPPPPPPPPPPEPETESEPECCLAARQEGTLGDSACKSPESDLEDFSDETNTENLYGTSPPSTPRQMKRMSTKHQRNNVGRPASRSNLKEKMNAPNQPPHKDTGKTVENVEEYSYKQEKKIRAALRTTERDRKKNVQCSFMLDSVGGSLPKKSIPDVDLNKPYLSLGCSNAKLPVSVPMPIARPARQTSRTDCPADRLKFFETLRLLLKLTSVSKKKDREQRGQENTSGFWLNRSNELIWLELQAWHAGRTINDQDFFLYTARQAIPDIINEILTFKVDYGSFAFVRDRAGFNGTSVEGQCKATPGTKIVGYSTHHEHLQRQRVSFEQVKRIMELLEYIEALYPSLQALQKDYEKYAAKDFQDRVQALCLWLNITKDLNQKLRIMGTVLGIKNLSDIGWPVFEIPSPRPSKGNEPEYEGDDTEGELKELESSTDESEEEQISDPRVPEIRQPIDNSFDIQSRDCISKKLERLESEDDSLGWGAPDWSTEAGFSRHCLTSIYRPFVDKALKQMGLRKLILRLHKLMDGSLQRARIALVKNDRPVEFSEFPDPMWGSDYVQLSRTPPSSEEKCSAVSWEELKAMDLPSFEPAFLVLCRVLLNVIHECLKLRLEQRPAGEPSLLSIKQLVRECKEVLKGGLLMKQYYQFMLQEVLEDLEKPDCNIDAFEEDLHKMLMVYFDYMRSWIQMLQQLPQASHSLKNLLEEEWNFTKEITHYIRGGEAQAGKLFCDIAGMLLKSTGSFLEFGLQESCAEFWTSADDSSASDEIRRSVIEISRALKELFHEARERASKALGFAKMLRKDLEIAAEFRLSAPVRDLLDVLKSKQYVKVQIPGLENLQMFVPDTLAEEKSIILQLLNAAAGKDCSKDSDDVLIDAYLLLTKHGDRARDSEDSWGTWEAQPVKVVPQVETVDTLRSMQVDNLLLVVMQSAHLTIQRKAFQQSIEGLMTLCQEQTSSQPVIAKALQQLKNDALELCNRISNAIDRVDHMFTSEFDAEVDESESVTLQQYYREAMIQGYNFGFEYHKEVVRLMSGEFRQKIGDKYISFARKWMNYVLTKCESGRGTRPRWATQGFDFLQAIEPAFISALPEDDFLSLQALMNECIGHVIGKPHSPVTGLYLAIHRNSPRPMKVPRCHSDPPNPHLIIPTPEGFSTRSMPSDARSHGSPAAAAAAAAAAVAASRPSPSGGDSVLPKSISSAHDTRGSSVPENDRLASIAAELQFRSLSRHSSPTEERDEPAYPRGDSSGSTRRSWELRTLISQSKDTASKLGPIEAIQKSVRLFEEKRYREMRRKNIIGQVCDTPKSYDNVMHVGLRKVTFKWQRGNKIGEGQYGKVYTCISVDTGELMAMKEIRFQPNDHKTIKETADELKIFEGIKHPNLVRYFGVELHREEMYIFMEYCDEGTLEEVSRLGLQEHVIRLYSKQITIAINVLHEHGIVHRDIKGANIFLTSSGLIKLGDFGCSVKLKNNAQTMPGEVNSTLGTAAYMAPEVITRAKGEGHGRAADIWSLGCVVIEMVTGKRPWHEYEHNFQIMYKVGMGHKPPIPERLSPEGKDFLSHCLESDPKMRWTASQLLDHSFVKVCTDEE
UniProt P36507, sequence (P36507 whole entry, looked up): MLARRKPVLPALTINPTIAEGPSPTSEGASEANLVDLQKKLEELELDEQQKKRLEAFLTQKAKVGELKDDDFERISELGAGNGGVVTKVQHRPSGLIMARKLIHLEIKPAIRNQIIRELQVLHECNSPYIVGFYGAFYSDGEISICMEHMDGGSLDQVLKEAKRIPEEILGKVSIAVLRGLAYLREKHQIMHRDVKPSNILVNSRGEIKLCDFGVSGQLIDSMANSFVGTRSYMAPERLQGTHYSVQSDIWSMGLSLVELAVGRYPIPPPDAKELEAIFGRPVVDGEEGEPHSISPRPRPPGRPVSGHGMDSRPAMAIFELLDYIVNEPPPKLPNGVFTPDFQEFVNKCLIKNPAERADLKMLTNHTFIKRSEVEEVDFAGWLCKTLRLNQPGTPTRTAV
UniProt Q71SY5, sequence (Q71SY5 whole entry, looked up): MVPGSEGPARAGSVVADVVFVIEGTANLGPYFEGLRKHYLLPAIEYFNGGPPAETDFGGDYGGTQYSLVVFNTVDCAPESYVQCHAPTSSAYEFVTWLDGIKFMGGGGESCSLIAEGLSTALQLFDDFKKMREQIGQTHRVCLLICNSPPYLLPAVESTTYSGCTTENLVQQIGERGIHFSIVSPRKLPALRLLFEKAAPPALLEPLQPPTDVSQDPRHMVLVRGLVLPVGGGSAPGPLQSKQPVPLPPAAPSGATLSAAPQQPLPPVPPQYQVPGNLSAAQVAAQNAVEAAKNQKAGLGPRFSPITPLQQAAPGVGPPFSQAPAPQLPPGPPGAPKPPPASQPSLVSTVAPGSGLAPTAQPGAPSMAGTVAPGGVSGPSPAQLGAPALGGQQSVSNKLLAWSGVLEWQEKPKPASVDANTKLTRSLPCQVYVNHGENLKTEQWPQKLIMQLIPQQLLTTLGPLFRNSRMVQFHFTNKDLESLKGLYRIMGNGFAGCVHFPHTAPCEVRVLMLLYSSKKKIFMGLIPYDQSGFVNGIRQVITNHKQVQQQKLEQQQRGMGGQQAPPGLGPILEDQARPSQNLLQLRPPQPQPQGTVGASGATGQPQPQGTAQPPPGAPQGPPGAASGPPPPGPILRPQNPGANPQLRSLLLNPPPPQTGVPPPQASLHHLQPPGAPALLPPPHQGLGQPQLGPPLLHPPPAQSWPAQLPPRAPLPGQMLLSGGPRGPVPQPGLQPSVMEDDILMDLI
UniProt Q8WWC4, sequence (Q8WWC4 whole entry, looked up): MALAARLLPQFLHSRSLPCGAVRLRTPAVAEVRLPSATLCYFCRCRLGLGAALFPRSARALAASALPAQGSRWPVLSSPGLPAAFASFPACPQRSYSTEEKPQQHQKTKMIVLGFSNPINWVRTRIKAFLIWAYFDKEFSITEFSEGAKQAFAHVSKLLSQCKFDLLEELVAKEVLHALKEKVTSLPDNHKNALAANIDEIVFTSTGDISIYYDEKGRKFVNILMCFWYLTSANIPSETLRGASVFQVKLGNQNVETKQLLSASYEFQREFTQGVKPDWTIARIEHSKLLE
UniProt P01130, sequence (P01130 whole entry, looked up): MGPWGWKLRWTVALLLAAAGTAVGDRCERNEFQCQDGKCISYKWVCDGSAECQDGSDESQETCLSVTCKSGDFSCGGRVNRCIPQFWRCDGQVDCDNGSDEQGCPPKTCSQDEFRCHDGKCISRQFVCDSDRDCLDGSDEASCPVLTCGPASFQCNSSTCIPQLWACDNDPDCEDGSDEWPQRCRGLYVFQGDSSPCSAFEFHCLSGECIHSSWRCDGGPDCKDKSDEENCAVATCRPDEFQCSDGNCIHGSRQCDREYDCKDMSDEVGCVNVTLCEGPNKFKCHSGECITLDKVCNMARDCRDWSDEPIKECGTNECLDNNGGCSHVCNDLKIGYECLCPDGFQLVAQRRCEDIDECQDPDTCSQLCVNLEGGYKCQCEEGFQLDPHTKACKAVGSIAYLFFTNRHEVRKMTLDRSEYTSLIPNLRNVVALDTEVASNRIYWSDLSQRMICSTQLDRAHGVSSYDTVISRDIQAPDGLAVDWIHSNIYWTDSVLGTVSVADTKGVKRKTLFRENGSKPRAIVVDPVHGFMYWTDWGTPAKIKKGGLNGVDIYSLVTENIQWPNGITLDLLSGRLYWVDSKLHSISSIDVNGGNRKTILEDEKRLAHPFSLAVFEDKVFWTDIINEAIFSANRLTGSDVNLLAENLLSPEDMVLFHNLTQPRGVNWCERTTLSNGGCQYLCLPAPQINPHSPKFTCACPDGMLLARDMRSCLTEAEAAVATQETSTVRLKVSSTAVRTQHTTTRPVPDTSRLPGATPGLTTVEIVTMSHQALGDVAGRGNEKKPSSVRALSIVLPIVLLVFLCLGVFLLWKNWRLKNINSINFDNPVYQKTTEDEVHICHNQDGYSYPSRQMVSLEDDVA
UniProt Q13257, sequence (Q13257 whole entry, looked up): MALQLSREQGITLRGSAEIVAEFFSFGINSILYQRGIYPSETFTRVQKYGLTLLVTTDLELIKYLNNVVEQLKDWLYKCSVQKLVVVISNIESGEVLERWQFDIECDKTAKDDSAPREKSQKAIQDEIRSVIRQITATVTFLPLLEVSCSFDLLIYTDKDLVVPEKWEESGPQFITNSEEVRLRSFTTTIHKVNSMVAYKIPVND
UniProt Q9Y496, sequence (Q9Y496 whole entry, looked up): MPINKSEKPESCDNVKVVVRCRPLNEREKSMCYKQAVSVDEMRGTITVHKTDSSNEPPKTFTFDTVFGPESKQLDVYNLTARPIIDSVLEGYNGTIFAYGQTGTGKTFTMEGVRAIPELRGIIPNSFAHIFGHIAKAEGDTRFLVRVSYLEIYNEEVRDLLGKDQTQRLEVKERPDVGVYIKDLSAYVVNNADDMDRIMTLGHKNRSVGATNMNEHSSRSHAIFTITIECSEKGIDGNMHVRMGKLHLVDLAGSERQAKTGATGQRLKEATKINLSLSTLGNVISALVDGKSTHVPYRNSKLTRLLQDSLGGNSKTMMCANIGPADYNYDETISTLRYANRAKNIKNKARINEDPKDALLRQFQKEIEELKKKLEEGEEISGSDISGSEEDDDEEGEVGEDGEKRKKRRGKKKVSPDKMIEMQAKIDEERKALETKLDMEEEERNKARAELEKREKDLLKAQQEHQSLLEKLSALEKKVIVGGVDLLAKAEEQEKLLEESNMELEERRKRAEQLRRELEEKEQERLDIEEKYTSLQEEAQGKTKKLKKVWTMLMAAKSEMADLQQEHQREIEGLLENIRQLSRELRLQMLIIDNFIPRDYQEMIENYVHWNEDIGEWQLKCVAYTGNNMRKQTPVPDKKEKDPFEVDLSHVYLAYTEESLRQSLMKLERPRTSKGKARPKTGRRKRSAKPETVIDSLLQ

As for MEAK7 (UniProt Q6P9B6), the log2 fold change in assay [1] is -0.046; with filanesib, -0.109; with zotarolimus, -0.002; with idasanutlin, -0.013; in the assay with alisertib, -0.012; in assay [2], -0.101. Further, the log2 fold change was -0.142 in the assay with gefitinib, -0.055 in [3], 0.087 with lapatinib and -0.063 with pictilisib.

For the target LDLR (UniProt P01130), the log2 fold change was -0.012 in assay [1]; 0.005 in the assay with filanesib; -0.07 with zotarolimus; 0.009 with idasanutlin; 0.073 in the assay with alisertib; -0.017 in assay [2]. The log2 fold change with gefitinib was 0.095; in assay [3] it was 0.008; with lapatinib it was 0.042; with pictilisib, 0.078.

MAP3K4 isoform 2 (UniProt Q9Y6R4): the log2 fold change in assay [1] was 0.004; with filanesib, -0.037; with zotarolimus, 0.003; in the assay with idasanutlin, -0.023; with alisertib it was -0.043; in assay [2], 0.03. Moreover, the log2 fold change was 0.034 with gefitinib, 0.086 in assay [3], 0.024 with lapatinib and 0.11 with pictilisib.

MAPRE3 (UniProt Q9UPY8): the log2 fold change in [1] is -0.242 (active); with filanesib, 0.006; with zotarolimus, 0.013; with idasanutlin it was 0.023; with alisertib, 0.022; in [2] it was 0.033. Further, the log2 fold change with gefitinib was 0.004; in [3], -0.013; with lapatinib, -0.044; in the assay with pictilisib it was -0.008.

On to JMJD6 isoform 3 (UniProt Q6NYC1), for which the log2 fold change in [1] is -0.061; with filanesib, -0.039; in the assay with zotarolimus it was 0.03; in the assay with idasanutlin, 0.019; with alisertib, 0.013; in assay [2], -0.088. The log2 fold change with gefitinib was 0.059; in [3] it was -0.021; with lapatinib, -0.016; with pictilisib, 0.039.

In the case of MAP2K3 isoform 3 (UniProt P46734), the log2 fold change in assay [1] was 0.076; with filanesib it was 0.01; with zotarolimus, -0.018; with idasanutlin, -0.019; with alisertib it was 0.152; in assay [2], 0.166. Also, the log2 fold change in the assay with gefitinib was -0.086; in assay [3], -0.022; with lapatinib it was -0.079; with pictilisib it was 0.07.

In the case of LEO1 (UniProt Q8WVC0), the log2 fold change in assay [1] was -0.038; with filanesib it was 0.021; with zotarolimus, 0.175; with idasanutlin, 0.023; with alisertib, -0.08; in assay [2], -0.035. Also, the log2 fold change was 0.009 with gefitinib, -0.034 in [3], -0.032 with lapatinib and 0.009 with pictilisib.

On to KIF3A (UniProt Q9Y496), for which the log2 fold change in [1] is 0.219; with filanesib, -0.091; in the assay with zotarolimus, -0.004; with idasanutlin it was 0.056; in the assay with alisertib, -0.027; in [2] it was 0.137. In addition, the log2 fold change with gefitinib was -0.129; in [3] it was 0; with lapatinib, -0.063; in the assay with pictilisib, 0.146.

Regarding MED25 isoform 3 (UniProt Q71SY5), the log2 fold change is -0.015 in assay [1]; -0.018 in the assay with filanesib; 0.136 with zotarolimus; 0.004 with idasanutlin; 0.048 in the assay with alisertib; -0.01 in [2]. Also, the log2 fold change in the assay with gefitinib was 0.093; in [3], -0.285; in the assay with lapatinib, -0.03; with pictilisib it was 0.103.

In the case of MAD2L1 (UniProt Q13257), the log2 fold change in assay [1] is -0.024; with filanesib, -0.042; with zotarolimus, 0.034; with idasanutlin, -0.12; with alisertib, -0.003; in [2], 0.048. Besides, the log2 fold change with gefitinib was 0.008; in [3], 0.01; with lapatinib, -0.064; with pictilisib, 0.024.

Consider MAIP1 (UniProt Q8WWC4), for which the log2 fold change in assay [1] is 0.054; with filanesib, -0.12; in the assay with zotarolimus it was -0.025; with idasanutlin, -0.033; with alisertib, -0.047; in [2], -0.088. Moreover, the log2 fold change is -0.002 in the assay with gefitinib, 0.095 in assay [3], 0.036 with lapatinib and 0.01 with pictilisib.

With IPO13 (UniProt O94829), the log2 fold change was -0.017 in [1]; -0.144 with filanesib; -0.039 with zotarolimus; -0.038 in the assay with idasanutlin; 0.021 in the assay with alisertib; -0.024 in [2]. Moreover, the log2 fold change with gefitinib is -0.047; in [3], 0.008; in the assay with lapatinib, 0.038; with pictilisib, 0.109.

Take LARP1 (UniProt Q6PKG0): the log2 fold change is 0 in [1]; 0.048 in the assay with filanesib; -0.048 with zotarolimus; 0.089 with idasanutlin; 0.137 with alisertib; -0.001 in [2]. Besides, the log2 fold change with gefitinib was -0.049; in assay [3], -0.161; in the assay with lapatinib, 0.023; with pictilisib, -0.152.

Take MAP2K2 (UniProt P36507): the log2 fold change is -0.014 in [1]; -0.061 in the assay with filanesib; 0.018 with zotarolimus; 0 with idasanutlin; -0.103 in the assay with alisertib; -0.011 in assay [2]. Further, the log2 fold change is -0.011 in the assay with gefitinib, 0.007 in assay [3], -0.069 with lapatinib and -0.023 with pictilisib.
